PNC inhibitor = blocks assembly of the perinucleolar compartment | PC3M PTB-GFP, PNC prevalence imaging, 16 h; hits give low values | activity change (PNC), negative = inhibition, % at 10 µM | actives 3.1% (n = 140,000) | AID 2417;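 active means readout at or below -70, meaning at least 70% loss of cells showing the perinucleolar compartment, a nuclear body marking cancer cells; inconclusive means readout between -30 and a set limit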;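 further: plate controls were DMSO wells for no effect and camptothecin positive control wells for full effect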
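PC3M cells stably expressing PTB-GFP, 750–1000 cells/well, treated 16 h at 37 °C with compound (23 nl of library stock), in duplicate. After paraformaldehyde fixation and Hoechst stain, imaged at 20x; PNC prevalence scored by image analysis.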
ALDH1A1 block = ALDH1A1 (human) enzyme inhibition; P00352; Purified ALDH1A1, NADH fluorescence, propionaldehyde substrate; Potency, µM (highest dose often 75.3 µM), inactives show at the highest dose activity, negative = inhibition, hits mostly inhibitors; actives 7.3% (n = 220,000);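 further: potency means the concentration at half of the fitted maximal effect; plate controls were no enzyme wells and a reference inhibitor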
HPGD inh = blocks human HPGD enzyme activity; AID 894; Potency, µM, for the others: at the top dose activity change, negative = inhibition, hits mostly inhibitors; purified HPGD, NADH fluorescence kinetic, PGE2 substrate; P15428; actives 4.3% (n = 150,000); further: potency means the concentration at half of the fitted maximal effect
Target sequence (P15428 whole entry, looked up): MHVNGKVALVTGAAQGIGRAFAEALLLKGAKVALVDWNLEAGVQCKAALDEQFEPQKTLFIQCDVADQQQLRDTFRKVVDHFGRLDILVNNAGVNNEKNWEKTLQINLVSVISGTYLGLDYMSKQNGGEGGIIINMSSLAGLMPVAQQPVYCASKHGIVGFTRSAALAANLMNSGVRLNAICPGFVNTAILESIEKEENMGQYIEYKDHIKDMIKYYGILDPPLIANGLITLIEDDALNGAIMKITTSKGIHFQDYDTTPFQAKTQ
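20 nM HPGD preincubated 15 min at room temperature with compound in 50 mM Tris-HCl pH 8, 0.01% Tween 20. Started with 1 mM NAD+ and 30 uM prostaglandin E2; NADH fluorescence (360/450 nm) read 5 times over 30-s intervals, last minus first.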
* hit, by the source's call; [ ] = dose if it differs, or a comment. In the library only some 11% were active in any assay of this set; here they are far more common. Unless noted, the call rests on the fitted dose curve; in most records, active means well fitted inhibition curve with a large enough effect (not every such curve was filed as active); inconclusive means small, poorly fitted or top-dose-only effect, or another doubt; inactive means no such curve, though single readings can be large or run the other way. Unless noted, on the % scale 0 is the no-effect control and ±100 the full control effect.

How did C=CCN(C)NC(=S)Nc1ccccc1 do in these assays?
PNC inhibitor: 24; ALDH1A1 block: -5%; HPGD inh: 1%

How did COCCNC(=O)COC(=O)c1nsc(Cl)c1Cl do in these assays?
PNC inhibitor: -109*; ALDH1A1 block: inconclusive; HPGD inh: -10%

Results for COCCNC(=S)NCc1cccs1 ?
ALDH1A1 block: -6%

Results for CN(C)c1ccc(/C=N/N=C/c2ccccc2O)cc1 ?
PNC inhibitor: inconclusive; ALDH1A1 block: 13µM*; HPGD inh: -7%

What do the screens show for `O=C1CCCN1CC(CN1CCOCC1)Sc1nc2ccccc2c(=O)n1-c1ccccc1` (centres undefined)?
PNC inhibitor: 11; ALDH1A1 block: -11%; HPGD inh: -8%

What do the screens show for `COC(=O)/C(=C\c1ccc([N+](=O)[O-])o1)NC(=O)c1ccccc1`?
PNC inhibitor: 11; ALDH1A1 block: 11%; HPGD inh: -9%

Results for Clc1ccc(-c2cc(COc3ccccc3)on2)cc1 ?
ALDH1A1 block: 1%

What do the screens show for `N#Cc1ccccc1NC(=O)CSc1nnc(-c2ccc(F)cc2)n1-c1ccccc1`?
PNC inhibitor: 15; ALDH1A1 block: -4%; HPGD inh: -13%

Results for Cc1c(Cl)c([N+](=O)[O-])nn1CCCC(=O)Nc1cccc(Cl)c1Cl ?
PNC inhibitor: 23; ALDH1A1 block: -9%; HPGD inh: -6%

What do the screens show for `CN(C)c1cccc(NC(=O)Cc2ccc(F)cc2)c1`?
PNC inhibitor: -21; ALDH1A1 block: 14µM*; HPGD inh: -9%

Results for CCC(=O)N1CCN(c2ccc(OC)cc2[N+](=O)[O-])CC1 ?
PNC inhibitor: -26; ALDH1A1 block: -6%; HPGD inh: 0%

How did O=C(O)CSCc1c(F)cccc1Cl do in these assays?
PNC inhibitor: -14; ALDH1A1 block: 5%; HPGD inh: -15%

How did CS(=O)(=O)c1ccc2nc(NC(NC(=O)c3ccco3)(C(F)(F)F)C(F)(F)F)sc2c1 do in these assays?
PNC inhibitor: 27; ALDH1A1 block: 11%; HPGD inh: -3%

How did O=C(OCc1nnc(-c2ccccc2)o1)c1cc(S(=O)(=O)N2CCOCC2)c(Cl)cc1Cl do in these assays?
PNC inhibitor: inconclusive; ALDH1A1 block: 4%; HPGD inh: 7.9µM*

How did COc1ccc(O)c(/C=N/NC(=O)c2ccc(CSc3nc(C)cc(C)n3)cc2)c1 do in these assays?
PNC inhibitor: 8; ALDH1A1 block: inconclusive; HPGD inh: -9%

What do the screens show for `O=C(Oc1cc(-c2ccccc2)no1)c1ccc(F)cc1`?
PNC inhibitor: -8; ALDH1A1 block: 9%; HPGD inh: -9%

What do the screens show for `Cc1cc(C)cc(-n2c(SCC(=O)Nc3cccc(S(=O)(=O)NC4=NCCCCC4)c3)nc3ccccc3c2=O)c1`?
PNC inhibitor: 52; ALDH1A1 block: -4%

Results for Cc1cccc(C)c1NC(=O)Cn1c(=O)n(CCCC(=O)NCc2ccco2)c(=O)c2sccc21 ?
PNC inhibitor: -91*; ALDH1A1 block: inconclusive

What do the screens show for `Cc1cc(C)cc(C(=O)NCC(=O)OCC(=O)N2CCN(S(=O)(=O)c3ccc4ccccc4c3)CC2)c1`?
PNC inhibitor: -1; ALDH1A1 block: -3%; HPGD inh: -11%

Results for O=C(Oc1ccc(Nc2ncnc3ccccc23)cc1)c1cccnc1 ?
ALDH1A1 block: 4%

How did O=C(COC(=O)C(O)c1ccccc1)NC12CC3CC(CC(C3)C1)C2 (centres undefined) do in these assays?
PNC inhibitor: 11; ALDH1A1 block: 32µM*; HPGD inh: -9%

How did Cc1ccn2cc(-c3ccc4c(c3)NC(=O)CO4)nc2c1 do in these assays?
ALDH1A1 block: -10%

Results for CC(=O)Oc1ccc(N2C(=O)C3C4C=CC(CO)(O4)C3C2=O)cc1 (centres undefined) ?
PNC inhibitor: -18; ALDH1A1 block: 0.71µM*; HPGD inh: 22µM*

How did CC(=O)c1c(N2CCOCC2)nc(=S)n(-c2ccccc2)c1C do in these assays?
PNC inhibitor: inconclusive; ALDH1A1 block: 3%; HPGD inh: -4%

Results for O=C(CCc1nc2ccccc2[nH]1)N1CCc2ccccc2C1 ?
PNC inhibitor: -91*; ALDH1A1 block: -3%; HPGD inh: -18%

What do the screens show for `O=C1C2=C(Nc3ccccc3SC2c2ccco2)c2ccccc21` (centres undefined)?
PNC inhibitor: -22; ALDH1A1 block: 6.3µM*; HPGD inh: -28%

Results for CCC(CC)C(=O)NCCc1ccc(F)cc1 ?
PNC inhibitor: -9; ALDH1A1 block: 10%; HPGD inh: -10%

How did COc1cc2c(cc1NC(=O)CSc1nnc(Cc3cccs3)n1Cc1ccco1)oc1ccccc12 do in these assays?
PNC inhibitor: 21; ALDH1A1 block: 5µM*; HPGD inh: -30%

Results for O=S(=O)(O)c1ccc2c(N=Nc3c(O)ccc4ccccc34)cccc2c1 ?
ALDH1A1 block: -11%[13.5 µM]; HPGD inh: -4%

How did CN(C)S(=O)(=O)c1cccc(NC(=O)COC(=O)c2cc(=O)c3ccccc3o2)c1 do in these assays?
ALDH1A1 block: -5%

How did CCc1cc2c(=O)c(-c3ccc4c(c3)OCCO4)coc2cc1OS(C)(=O)=O do in these assays?
PNC inhibitor: 13; ALDH1A1 block: inconclusive; HPGD inh: -23%

What do the screens show for `O=S(=O)(Nc1nccs1)c1ccc(NS(=O)(=O)c2cccs2)cc1`?
PNC inhibitor: inconclusive; ALDH1A1 block: 18µM*; HPGD inh: -9%

What do the screens show for `CCn1c(C(=O)NCc2ccccn2)cc2sccc21`?
PNC inhibitor: 0; ALDH1A1 block: 6%; HPGD inh: 18µM*

What do the screens show for `c1ccc(-c2cnc(-c3ccc(-c4ncc(-c5ccccc5)o4)cc3)o2)cc1`?
ALDH1A1 block: 6%[13.5 µM]; HPGD inh: -12%

Results for CCOc1cc(/C=C\[N+](=O)[O-])ccc1OCC(=O)Nc1ccccc1C ?
PNC inhibitor: 41; ALDH1A1 block: -6%; HPGD inh: -20%

Results for COc1cc(OC)cc(-n2nnnc2SCC(=O)N2CCCc3ccccc32)c1 ?
PNC inhibitor: inconclusive; ALDH1A1 block: 2.8µM*; HPGD inh: -18%

Results for Cc1ccc2nc(-c3cccc(NS(C)(=O)=O)c3)cc(-c3ccccc3)c2c1 ?
PNC inhibitor: inconclusive; ALDH1A1 block: inconclusive; HPGD inh: -25%

Results for CN(C)CCCNc1cn[nH]c(=O)c1Cl ?
PNC inhibitor: 29; ALDH1A1 block: 3%; HPGD inh: 1%

What do the screens show for `CC(=O)c1c(N2CCCCC2)nc(=O)n(-c2ccccc2)c1C`?
PNC inhibitor: inconclusive; ALDH1A1 block: 2%; HPGD inh: -6%

How did CCOC(=O)c1ccc(NC(=S)NCCCN2CCCC2=O)cc1 do in these assays?
ALDH1A1 block: 0.032µM*

How did COc1ccc(Cl)cc1NC(=S)NNC(=O)c1cccnc1 do in these assays?
ALDH1A1 block: -15%

How did Cc1ccc(OS(=O)(=O)c2ccccc2)c(/C=N/N=C2\NC(=O)C(C)S2)c1 (centres undefined) do in these assays?
PNC inhibitor: -82*; ALDH1A1 block: 12%; HPGD inh: -5%

Source: PubChem BioAssay
